Screens from PubChem BioAssay.
Lassa entry inh – blocks Lassa virus binding to or entry into cells; Lassa virus pseudotype entry inhibition, cell reporter; Potency, µM (highest dose often 37.9 µM), without a hit: at the top dose activity change, negative = inhibition, actives largely listed as inhibitors; 300,000 tested, 1.2% active; AID 540256; calls by dose curve; tested in HEK293 cells; also: potency is read from the fitted curve at half-maximal effect; % is scaled to controls: 0 for no effect and ±100 for the full control effect; nearly all actives have a fitted effect of over 50% in size
Shiga toxin inh – inhibitors of Shiga toxin in Vero cells. Vero cells, Shiga toxin protein synthesis inhibition reporter. inhibition, % at 38.7 µM. 290,000 tested, 9.2% active. AID 2315; in the data active = inhibition mostly above about 28%, no sharp cut-off; inactive = mostly below about 43%; also: 0% is about no effect
MARV entry inh – inhibitors of Marburg virus binding or cell entry; Marburg virus pseudotyped entry inhibition, cell reporter; 300,000 tested, 1.8% active; Potency, µM (doses to about 37.8 µM), for the others: at the top dose activity change, negative = inhibition, usual class: inhibitors; AID 540276; calls by dose curve; tested in HEK293 cells; also: potency is read from the fitted curve at half-maximal effect; % is scaled to controls: 0 for no effect and ±100 for the full control effect
Cycloheximide cs – counter-screen hit for Shiga toxin inhibitors, cycloheximide | cell reporter, cycloheximide protein synthesis inhibition counterscreen | max response, % | 300,000 tested, 12% active; in the data active = max response mostly above about 13%, no sharp cut-off; inactive = mostly below about 14%; also: read at 38.3 µM for the half of the compounds with a filed dose; 0% is about no effect
Pf growth 96h – inhibits malaria parasite growth, 96 h | P. falciparum luciferase reporter growth, 96 h | AID 504834 | Potency, µM (titrated, usually from 28.7 µM), for inactives: at the top dose activity change, negative = inhibition, hits mostly inhibitors | 320,000 tested, 6.9% active; also: potency is read from the fitted curve at half-maximal effect; % is scaled to controls: 0 for no effect and ±100 for the full control effect
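Compounds incubated with erythrocytes infected by luciferase-expressing P. falciparum (2% hematocrit, 0.05% parasitemia final) for 96 hours, 37 C in 5% CO2. Growth inhibition scored as decreased luciferase luminescence.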
Pf growth 48h – P. falciparum growth inhibition at 48 hours (one generation); P. falciparum luciferase growth in erythrocytes, 48 h; Potency, µM (highest dose often 28.7 µM), for inactives: at the top dose activity change, negative = inhibition, actives largely listed as inhibitors; 310,000 tested, 5.9% active; also: potency is read from the fitted curve at half-maximal effect; % is scaled to controls: 0 for no effect and ±100 for the full control effect
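Here the parasites carry a stable luciferase gene and grow inside erythrocytes in Albumax-based RPMI medium with compound for one erythrocytic cycle. Activity is scored as loss of luminescent signal.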
* marks the source's active call; other numbers are inactive results; i = inactive; ? = inconclusive; · = not tested or not shown; + = active, no number; ! = a repeat was not active; [ ] = another dose, or the depositor's remark. Rows were chosen to be rich in hits. Some 19% of all compounds tested hit in one or more screens of this group. Unless noted, calls follow the shape of the dose curve; as a rule, active = well fitted inhibition curve with a large enough effect; inconclusive = small, poorly fitted or top-dose-only effect, or another doubt; inactive = no such curve, though single readings can be large or run the other way.

SMILES	Lassa entry inh	Shiga toxin inh	MARV entry inh	Cycloheximide cs	Pf growth 96h	Pf growth 48h
O=C(O)c1ccccc1C(=O)OCCCCOC(=O)c1ccccc1C(=O)O	-1%	-9	?	2	15µM*	-5%
Cc1nnc(N2C(=O)C(O)=C(C(=O)c3ccco3)C2c2ccc(C(C)(C)C)cc2)s1 (stereo unspecified)	-10%	21	13%	12*	43%	26%
COc1cc(/C=N/NC(=O)COc2ccc(C)cc2)ccc1OC(=O)c1cccs1	9.2µM*	13	10%	16*	13%	9%
COc1ccccc1CNC(=O)C1CCC(=O)N(CCCN2CCCC2=O)C1 (stereo unspecified)	·	-6	·	-3	15%	13%
O=C(O)CC1COc2ccccc2N1S(=O)(=O)c1ccc(Br)cc1 (stereo unspecified)	-9%	-4	-15%	-1	-5%	-6%
Cc1ccccc1C(=O)N1CCC(C(=O)Nc2ccc(F)cc2F)CC1	19%[46.1 µM]	·	-7%[46.1 µM]	·	·	·
COc1ccc(-n2nc(C(=O)NCC(=O)N3CCN(c4ccccn4)CC3)c3ccccc3c2=O)cc1OC	-16%[46.1 µM]	26	?	15*	3%	-18%
c1ccc(Cn2nnc(CNc3ccccc3)c2-c2c(CNc3ccccc3)nnn2Cc2ccccc2)cc1	·	-3	·	-2	1.9µM*	2.6µM*
Cc1nnc(-c2ccc(Oc3ccc(Cl)cc3)c([N+](=O)[O-])c2)o1	3%	-9	7%	-3	?	1%
COc1ccc(C2C(=O)N(C3CCCCCC3)CC(=O)N2Cc2ccc(C)cc2)cc1OC (stereo unspecified)	-26%[46.1 µM]	·	·	·	·	·
COc1cccc(NC(=S)NCc2cccs2)c1	16%	43*	?	3	313%	40%
CCN1CCN(CCCN(Cc2ccco2)C(=S)Nc2ccccc2Cl)CC1	-2%	-6	0%[46.1 µM]	-7	1.9µM*	34%
COc1ccc(/C=N/NC(=O)c2ccn[nH]2)cc1COc1ccc(Cl)cc1	-30%	115	-28%	31*	-11%	?
Cc1cccc([C@@H]2[C@@H]3C(=O)N(Cc4ccccc4)C(=O)[C@@H]3[C@]3(CC(C)C)C(=O)N(c4cccc(Cl)c4)C(=O)N23)c1	·	-5	·	1	?	?
Cc1cc(S(=O)(=O)NCc2ccccc2)ccc1OCC(=O)NCc1ccncc1	-1%	80*	10%	49*	?	?
O=C(COC(=O)c1ccc(Br)o1)NC1CCCc2ccccc21 (stereo unspecified)	·	·	·	·	10%	3%
O=[N+]([O-])c1cc(CN2CCN(c3cccc(C(F)(F)F)c3)CC2)c2cccnc2c1O	?	-12	?	-7	?	0.83µM*
O=C(O)/C=C/C(=O)NNc1ncnc2ccccc12	·	81*	·	31*	0%	40%
Cn1cccc1C(=O)NCC(c1ccc(F)cc1)N1CCOCC1 (stereo unspecified)	·	12	·	16	?	-4%
COC(=O)C(Cc1ccc(O)cc1)NC(=O)CCNC(=O)c1ccco1 (stereo unspecified)	-5%	-2	4%[46.1 µM]	-3	39%	29%
Cc1ccc(S(=O)(=O)/C=C/C#N)cc1	2.3µM*	-18	?	-18	·	·
Oc1c(Cl)cc(Cl)c2cccnc12	·	-1	·	-1	4.3µM*!	8.5µM*
Cn1ccs/c1=N\C(=O)Nc1cccc(C(F)(F)F)c1	-26%[46.1 µM]	69*	-4%[46.1 µM]	28*	0%	37%
O=C(Oc1ccccc1C(=O)Nc1ccccc1)c1ccccc1Br	-21%	33*	-14%	32*	-51%	4%
CCc1cc(C(=O)NCC(c2ccco2)N2CCCCC2)sc1C (stereo unspecified)	·	·	·	·	5.9µM*	9.3µM*
SMILES	Lassa entry inh	Shiga toxin inh	MARV entry inh	Cycloheximide cs	Pf growth 96h	Pf growth 48h
CCN(CC)S(=O)(=O)c1ccc(N2CCc3ccccc3C2)nc1	10%[46.1 µM]	26	?	37*	-23%	?
CNc1nc(C23CC4CC(CC(C4)C2)C3)cs1	·	-7	·	0	33%	?
Cc1ccc(NC(=O)c2cc(-c3ccc(C)c(C)c3O)n[nH]2)cc1C	-1%	6	-38%	0	?	?
CC(OC(=O)C1CCN(c2ccc(C(F)(F)F)cn2)CC1)C(=O)Nc1cccc([N+](=O)[O-])c1 (stereo unspecified)	·	·	·	·	?	12µM*
COC(=O)CSC1=C(C#N)C(c2ccc(C)o2)CC(=O)N1 (stereo unspecified)	?	-17	1.8µM*	-2	9%	29%
CCN(CC(=O)Nc1ccc(NC(C)=O)cc1)C(=O)c1oc2ccccc2c1C	15%	·	0%	·	38%	37%
COc1ccc(NC(=O)c2ccc3nc[nH]c3c2)c(OC)c1	12%	11	5%[46.1 µM]	10	42%	19%
CCOC(=O)[C@@H]1[C@H]2COc3ccccc3[C@@H]2N2C(=O)N(c3ccc(F)cc3)C(=O)[C@@]12C	·	-2	·	1	35%	6%
CCCS(=O)(=O)c1c(S(=O)(=O)CCC)c2c(C(N)=O)cccn2c1C(=O)c1ccc(F)cc1	·	-4	·	0	14%	8%
Cc1cccc(NC(=O)c2nc[nH]c2C(=O)N[C@@H](Cc2ccccc2)C(=O)OC(C)(C)C)c1	·	-8	·	-4	12µM*	?
Cc1ccc(CN(CC(O)COc2cccc3[nH]cc(C)c23)C(C)(C)C)cc1 (stereo unspecified)	·	-4	-10%	-5	10µM*	10µM*
O=C(Cc1ccccc1)Nc1ccc(NC(=O)C2CC2)nc1	-13%	23	-2%	-2	66%	15%
COc1ccc([N+](=O)[O-])cc1C(=O)Nc1ccc(Cc2ccncc2)cc1	·	30	·	13*	44%	-16%
CCOCCn1c(=O)c2c(nc3n2CCCN3Cc2ccccc2)n(C)c1=O	-4%[46.1 µM]	-1	14%[46.1 µM]	-1	?	-22%
O=C(NCc1ccc(OC(F)(F)F)cc1)C12CN(Cc3ccccc3)CC1C(c1cccc([N+](=O)[O-])c1)=NO2 (stereo unspecified)	·	-4	-5%	6	0%	?
Cc1ccc(NC(=O)N2CCC(=O)N2)cc1	3%	77*	?	37*	48%	26%
CCOC(=O)c1c(S(=O)(=O)NCC(=O)Nc2cccc(C)c2)c(C)n(C)c1C	·	-10	·	-5	4.1µM*	-25%
C/C(=N\NC(=S)Nc1cccc(C)c1)c1ccccc1	?	52	-24%	17	5.2µM*	?
N#Cc1cccc(NC(=O)Nc2cccs2)c1	16%	20	?	-2	·	?
CN(C)c1ccc(C(=O)OCC#CCSc2nnc(-c3cccc4ccccc34)o2)cc1	·	·	·	·	23%	-9%
CN(Cc1ccco1)C(=O)C1CCN(c2nnc(-n3cccc3)s2)CC1	·	21	·	-4	0%	-14%
